Our source for the Potency values is PubChem BioAssay (NCATS).

Records with an inconclusive call do not appear. A call without a number means that no potency is given here. The source made the active and inactive calls. The call rests on the fitted dose curve; in most records, active means well fitted inhibition curve with a large enough effect; inconclusive means small, poorly fitted or top-dose-only effect; inactive means no such curve, though single readings can be large or run the other way.
Potency means the concentration at half of the fitted maximal effect.

Chain of Cytochrome P450 2C9 (Homo sapiens) (P11712 whole entry, looked up): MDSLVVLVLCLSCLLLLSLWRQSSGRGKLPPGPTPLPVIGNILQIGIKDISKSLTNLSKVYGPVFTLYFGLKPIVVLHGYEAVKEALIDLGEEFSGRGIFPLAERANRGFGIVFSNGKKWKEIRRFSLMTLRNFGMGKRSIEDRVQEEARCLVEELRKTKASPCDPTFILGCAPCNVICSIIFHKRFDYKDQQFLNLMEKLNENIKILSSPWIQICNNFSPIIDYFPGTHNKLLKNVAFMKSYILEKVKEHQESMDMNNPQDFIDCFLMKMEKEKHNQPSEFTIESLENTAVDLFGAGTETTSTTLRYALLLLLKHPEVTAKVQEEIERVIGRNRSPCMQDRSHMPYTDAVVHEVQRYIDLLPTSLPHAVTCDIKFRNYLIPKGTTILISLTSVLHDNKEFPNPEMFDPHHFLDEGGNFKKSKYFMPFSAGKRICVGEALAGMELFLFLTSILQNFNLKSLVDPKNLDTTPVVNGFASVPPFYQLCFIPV

The test deals with Cytochrome P450 2C9 (Homo sapiens) (UniProt P11712). Description: qHTS Assay for Inhibitors and Substrates of Cytochrome P450 2C9 (AID 883). Further: nearly all actives have a fitted effect of over 60% in size. To be noted: recombinant CYP2C9, luciferin-H luminescence, 60 min; series mostly up to 57.1 µM. The procedure:
NIH Molecular Libraries Screening Centers Network [MLSCN] NIH Chemical Genomics Center [NCGC] MLSCN Grant: None NCGC Assay Overview: The P450 gene superfamily is involved in the metabolism and clearance of xenobiotics. This assay used human CYP2C9 to measure the hydroxylation of deoxyluciferin (Luciferin-H; P450 Glo-Buffer) to luciferin. The luciferin is then measured by luminescence after the addition of a luciferase detection reagent. Luciferin-H concentration in the assay was equal to its Michaelis constant KM for CYP2C9. Inhibitors and some substrates limit the production of luciferin, and decrease measured luminescence.
NCGC Assay Protocol Summary: Two uL of enzyme and substrate mix (final concentrations: 10nM CYP2C9, 100uM Luciferin-H, 25mM KPO4) were dispensed into a white, solid bottom 1536-well microtiter plate. 23nL of compound was transferred by a pin tool. The plate was incubated at 37C for 10 min. Two uL of an NADPH regeneration solution (Promega supplied reagent) was dispensed and the reaction was allowed to continue for 60 min at 37C. Then the reaction was stopped by reconstituted P450 Glo-Buffer. After another 20 min of incubation the plate was read on the ViewLux (Perkin Elmer) at 60 sec exposure and 2x2 binning. This protocol was carried out with Promega-Glo reagents and further information can be found at http://www.promega.com/tbs/tb325/tb325.pdf. Data were normalized to the to AC100 inhibition (57uM sulphaphenazole). Keywords: P450, CYP2C9, Luciferase, MLSMR, MLSCN, NIH Roadmap, qHTS, NCGC
Turning to `COC(=O)[C@H](C)[C@@H]1C[C@@]1(C)[C@@H](NC(=O)OCc1ccccc1)c1ccccc1`, the Potency was 5.01 µM (active).

For the molecule `NCCC[C@@H](CC(=O)N[C@@H]1CCNC[C@H]1C(=O)N[C@H](CC(=O)N[C@@H](CCC(=O)O)CC(=O)O)Cc1ccccc1)NC(=O)C[C@H](Cc1ccccc1)NC(=O)[C@@H]1CNCC[C@H]1N`, the Potency entry was “inactive”.

For `CC(C)C[C@@H](CC(=O)N[C@H](CC(=O)N[C@@H]1CCCC[C@H]1C(=O)N[C@H](CC(=O)N[C@@H](CCC(=O)O)CC(=O)O)Cc1c[nH]c2ccccc12)C(C)C)NC(=O)[C@@H]1CCCC[C@H]1N`, the Potency result is “inactive”. Consider `CCN1CCC[C@@H]1CNC(=O)c1c(OC)ccc(I)c1O`, for which the Potency entry is “inactive”. For `CC(C)[C@@H](CC(=O)N[C@@H]1CCCC[C@H]1C(=O)N[C@H](CC(=O)N[C@@H](CCC(=O)O)CC(=O)O)Cc1ccccc1)NC(=O)C[C@H](Cc1ccccc1)NC(=O)[C@@H]1CCCC[C@H]1N` the value was “inactive”. For `CCC/C=C(\CCC)C(NS(=O)(=O)c1ccc(Cl)cc1)c1ccccc1` (stereo not given) the value was 2.51 µM (active); for `CCC/C=C(\CCC)C(NS(=O)(=O)c1cccc2cccnc12)c1ccc(-c2ccccc2)cc1` (stereo not given), 2 µM (active); for `CCC/C=C(\CCC)C(NS(=O)(=O)c1cccc2cccnc12)c1ccc(C(=O)OC)cc1` (stereo not given), 1.58 µM (active). Under `CC(C)C[C@@H](CC(=O)N[C@H](CC(=O)N[C@@H]1CCNC[C@H]1C(=O)N[C@H](CC(=O)N[C@@H](CCC(=O)O)CC(=O)O)Cc1c[nH]c2ccccc12)C(C)C)NC(=O)[C@@H]1CNCC[C@H]1N` stands “inactive”; under `CC(C)C[C@@H](CC(=O)N[C@@H](CCC(=O)O)CC(=O)O)NC(=O)[C@@H]1CCCC[C@H]1NC(=O)C[C@@H](NC(=O)C[C@H](Cc1ccccc1)NC(=O)[C@@H]1CCCC[C@H]1N)C(C)C`, “inactive”. Consider `C=C/C(=C\C)C[C@@H](CC(=O)N[C@@H](CCC(=O)O)CC(=O)O)NC(=O)[C@@H]1CNCC[C@H]1NC(=O)C[C@@H](NC(=O)C[C@H](Cc1ccccc1)NC(=O)[C@@H]1CCCC[C@H]1N)C(C)C`, for which the Potency result is “inactive”. As to `c1ccc2c(c1)Cc1cc3cc4c(cc3nc1-2)OCO4`, the Potency was 3.98 µM (active). Under `NCCC[C@@H](CC(=O)N[C@@H]1CCCC[C@H]1C(=O)N[C@H](CC(=O)N[C@@H](CCC(=O)O)CC(=O)O)Cc1c[nH]c2ccccc12)NC(=O)C[C@H](Cc1c[nH]c2ccccc12)NC(=O)[C@@H]1CCCC[C@H]1N` stands “inactive”; under `CC(C)[C@@H](CC(=O)N[C@@H]1CCNC[C@H]1C(=O)N[C@H](CC(=O)N[C@@H](CCC(=O)O)CC(=O)O)Cc1ccccc1)NC(=O)C[C@H](Cc1c[nH]c2ccccc12)NC(=O)[C@@H]1CCCC[C@H]1N`, “inactive”. `O=c1ccn([C@H]2O[C@H](CO)[C@@H](O)[C@@H]2O)c(=O)[nH]1`: the Potency result was “inactive”. Under `CC(C)C[C@@H](CC(=O)N[C@@H](CCC(=O)O)CC(=O)O)NC(=O)[C@@H]1CNCC[C@H]1NC(=O)C[C@@H](NC(=O)C[C@H](Cc1c[nH]c2ccccc12)NC(=O)[C@@H]1CCCC[C@H]1N)C(C)C` stands “inactive”.

`COC(=O)[C@@H]1C[C@H]1[C@@H](NC(=O)Oc1ccc(F)cc1)c1ccccc1`: the Potency is 3.98 µM (active).

With `CC(C)C[C@@H](CC(=O)N[C@@H](CCCN)CC(=O)N[C@@H]1CCNC[C@H]1C(=O)N[C@H](CC(=O)N[C@@H](CCC(=O)O)CC(=O)O)Cc1ccccc1)NC(=O)[C@@H]1CNCC[C@H]1N`, the Potency result was “inactive”.

On to `COc1cc2c(cc1OC)C(=O)N(C)CC2`, for which the Potency entry is “inactive”. With `C/C(=C\CNc1ncnc2c1ncn2[C@@H]1O[C@@H](CO)[C@@H](O)[C@H]1O)CO`, the Potency entry was “inactive”.

Regarding `C[C@@H](C(=O)Nc1ccc2ccccc2c1)[C@H]1C[C@]1(C)[C@H](NC(=O)OCc1ccccc1)c1ccccc1`, the Potency is 1.58 µM (active).

Turning to `Cc1ccc2oc(-c3ccccc3)c(O)c(=O)c2c1`, the Potency result was “inactive”. Under `O=C1C=CC2=C3c4cc(O)c(O)cc4C[C@@]3(O)COC2=C1O` stands 3.98 µM (active). Under `C[C@@H](C(=O)Nc1ccc2ccccc2c1)[C@H]1C[C@]1(C)[C@H](NP(=O)(c1ccccc1)c1ccccc1)c1ccccc1` stands 3.16 µM (active); under `O=c1cc(-c2ccccc2O)oc2cc(O)cc(O)c12`, 5.01 µM (active).

With `COc1ccc2c(=O)cc(-c3ccccc3)oc2c1O`, the Potency is 15.8 µM (active). Under `COc1ccccc1-c1oc2ccccc2c(=O)c1OC` stands 25.1 µM (active). Regarding `C=C(CO)[C@H]1Cc2c(ccc3c2O[C@H]2COc4cc(OC)c(OC)cc4[C@@H]2C3=O)O1`, the Potency result is “inactive”.

`C=C1CC[C@@H](O)C/C1=C/C=C1\CCC[C@]2(C)[C@@H]1CC[C@H]2[C@@H](C)/C=C\[C@@H](C)C(C)C`: the Potency was 20 µM (active). For `O=C(NCCc1c[nH]c2ccccc12)[C@H]1C[C@@H]1[C@H](NP(=O)(c1ccccc1)c1ccccc1)c1ccccc1` the value was 2 µM (active); for `C=C1C(=O)C=C2CN(C(=O)c3ccccc3)[C@@](Cc3ccc(F)cc3)(C(=O)OC)[C@@H]12`, 3.98 µM (active).

For the molecule `CC(C)C[C@@H](CC(=O)N[C@@H](CCC(=O)O)CC(=O)O)NC(=O)[C@@H]1CNCC[C@H]1NC(=O)C[C@@H](NC(=O)C[C@H](Cc1c[nH]c2ccccc12)NC(=O)[C@@H]1CNCC[C@H]1N)C(C)C`, the Potency entry is “inactive”. Under `CCCC[C@@H]1C[C@H]1C(NC(=O)c1ccccc1)c1ccccc1` (stereo not given in full) stands 7.94 µM (active).

Consider `CC(C)C[C@H](NC(=O)[C@@H](NC(=O)N[C@@H](Cc1ccccc1)C(=O)O)[C@H]1CCN=C(N)N1)C(=O)N[C@H](C=O)Cc1ccccc1`, for which the Potency entry was “inactive”.

Consider `NCCC[C@@H](CC(=O)N[C@@H]1CCNC[C@H]1C(=O)N[C@H](CC(=O)N[C@@H](CCC(=O)O)CC(=O)O)Cc1ccccc1)NC(=O)C[C@H](Cc1c[nH]c2ccccc12)NC(=O)[C@@H]1CCCC[C@H]1N`, for which the Potency entry was “inactive”. Under `C[C@@H](C(=O)Nc1ccc2ccccc2c1)[C@@H]1C[C@@]1(C)[C@@H](NS(=O)(=O)c1ccc2ccccc2c1)c1ccccc1` stands “inactive”; under `CC[C@@H]1[C@H]2CCCCN3[C@@H]2[C@@H](C[C@H]3[C@@H]2C[C@H](C)C(=O)O2)[C@@H]2[C@H]1OC(=O)[C@H]2C`, “inactive”; under `O=c1c(O)c(-c2ccc(O)c(O)c2)oc2c(OC[C@H]3O[C@@H](O)[C@@H](O)[C@H](O)[C@@H]3O)c(O)cc(O)c12`, “inactive”.

Take `COc1cc(-c2cc(=O)c3ccccc3o2)ccc1O`: the Potency was 6.31 µM (active). For `O=C(NCCc1c[nH]c2ccccc12)[C@@H]1C[C@H]1[C@@H](NP(=O)(c1ccccc1)c1ccccc1)c1ccccc1` the value was 0.251 µM (active).
